Source: PubChem BioAssay (NCI)
This is part of a sample that, as a whole, favours compounds with a hit. Of some 83,000 tested, about 20% had one in any assay.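 Compound tested at a single concentration for 48 hours in 96-well plates; a percent growth value below 10 was scored as active.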 Calls of active or inactive are those of the source.

tested on: NCI-H23 lung; test: NCI-60 one-dose screen, 48 h (100 = growth as untreated, 0 = no growth, -100 = all killed); details: 10 µM unless noted

SMILES | growth
COc1ccc(N=C2CSc3nnc(-c4cc(F)c(Cl)cc4Cl)n3N2)cc1 | -22.1% (active)
Nc1c(C(=O)Nc2cccc(Cl)c2)sc2nc3c(cc12)C(=O)CCC3 | 38% (inactive)
COc1ccc(CNc2c3ccccc3nc3ccc(OC)cc23)cc1 | 21.4% (inactive)
CCOC(=O)c1cc(C(=O)OCC)c(C)nc1C | 102% (inactive)
NC(=O)N/N=C\c1ccc([N+](=O)[O-])o1 | 99.6% (inactive)
Cc1ccc(NC(=O)c2sc3nc4c(cc3c2N)C(=O)CCC4)cc1Cl | 100% (inactive)
COc1ccc(-n2c(COc3ccc(F)cc3)n[nH]c2=S)cc1 | 112% (inactive)
COc1ccccc1-[n+]1cc(-c2ccc(-c3ccccc3)cc2)n2c1CCCCC2 | 2.82% (active)
Nc1cc(C(=O)O)cc(C(=O)O)c1 | 108% (inactive)
CN(C)c1nc(-c2cccs2)n2nc(-c3ccco3)cc2n1 | 87.2% (inactive)
O=C(Nc1cccc(-n2ccc3c(NC(=O)c4ccccc4)nccc32)c1)c1ccc(N2CCOCC2)c(C(F)(F)F)c1 | 28.1% (inactive)
CNC(=O)c1c(NC(=O)c2ccc(C(C)C)cc2)sc2c1CCC(=O)C2 | -1.47% (active)
CC(CN1CCN(CC(C)Nc2ccnc3cc(Cl)ccc23)CC1)Nc1ccnc2cc(Cl)ccc12 (centres undefined) | 62.3% (inactive)
Cc1c2c(cc3c1[nH]c1ccccc13)C=NCC2 | 88.7% (inactive)
CC(C)c1ccc2c(c1)CCC1C2CCCC1(C)NCc1ccccc1 (centres undefined) | 73% (inactive)
CC1(C)OC2OC3C(CN)OC(c4ccccc4)OC3C2O1 (centres undefined) | 99.5% (inactive)
O=C1Nc2ccc(Br)cc2/C1=N/c1nc(-c2ccccc2)cs1 | 92.4% (inactive)
CS(=O)(=O)c1ccc(C(=O)N/N=C/c2ccccc2Cl)cc1 | 94.8% (inactive)
Cc1ccc(Nc2cccc3ccccc23)cc1 | 83.6% (inactive)
CCCCc1nc(Cl)c(C2CC(c3ccc(S(N)(=O)=O)cc3)=NN2c2ccc(C#N)cc2)[nH]1 (centres undefined) | 98.5% (inactive)

SMILES | growth
O/N=C1\c2ccccc2-c2ccc(Br)cc21 | 96.1% (inactive)
CCN(CC)CCCC(C)Nc1c(-c2ccccc2)cnc2cc(Cl)ccc12 (centres undefined) | 73.2% (inactive)
OC(COCc1ccccc1)COCc1ccccc1 | 110% (inactive)
O=C(CC(=O)c1cccc(Cl)c1)c1cccc(Cl)c1 | 28.4% (inactive)
O=C1CCCN1C1CCN2CCCc3cccc1c32 (centres undefined) | 105% (inactive)
CC(C)(C)[Si](C)(C)OC1[C@@H](CNC(N)=O)O[C@@H](n2cnc3c(NC(=O)Nc4ccccc4)ncnc32)[C@H]1O[Si](C)(C)C(C)(C)C (some centres undefined) | 62.4% (inactive)
NC(CCC(=O)NC(CS)C(=O)NCC(=O)O)C(=O)O (centres undefined) | 108% (inactive)
C/C(=N\NC(=O)CSc1nc2ccccc2c(=O)n1CCc1ccc(S(N)(=O)=O)cc1)c1ccc(Br)cc1 | 60.4% (inactive)
CC(C)CCSc1nc(Nc2ccccc2)c(C#N)c(-c2ccc(F)cc2)n1 | 74.4% (inactive)
CCOC(=O)C1OC2(CCCC2)OC1C(=O)OCC (centres undefined) | 103% (inactive)
CS(=O)(=O)c1ccc(C(=O)N/N=C/c2ccccc2O)cc1 | 54.8% (inactive)
O=C(NCCN1CCCC1)n1cc(-c2ccncc2)c(-c2cc(O)cc(Cl)c2)n1 | 102% (inactive)
C[C@@H]1N=C(c2ccc3ccccc3c2)Nc2nc3ccccn3c2C1=O | 46.1% (inactive)
CNCCCn1c2c(c3ccc(Cl)cc3c1=O)C(=O)c1cc(OC)cnc1-2 | 34% (inactive)
CC(=O)Oc1ccccc1C(=O)Nc1ncc([N+](=O)[O-])s1 | 6.3% (active)
O=C1/C(=C/c2ccccc2)SC(=Nc2ccccc2)N1Nc1ccccc1 | 13.8% (inactive)
Oc1c(C(Nc2cccc3ccccc23)c2ccccc2)ccc2cccnc12 (centres undefined) | 41.8% (inactive)
COc1ccc(CC2c3cc(OC)c(OC)cc3CC[N+]2(C)CCC(=O)OCCCCCOC(=O)CC[N+]2(C)CCc3cc(OC)c(OC)cc3C2Cc2ccc(OC)c(OC)c2)cc1OC (centres undefined) | 93.4% (inactive)
CCn1c(Cc2ccccc2Nc2c(Cl)cccc2Cl)nnc1SCC(=O)Nc1ccccc1C(F)(F)F | 89.7% (inactive)
